In publication PMC12136788 one finds binding signal data, which are given here for 15 molecules.

Positions count from the first letter of the chain named. Whole data set: some 5,800 sequences, median “enrichment r” near 0.54, cut for the highest 2% near 16. The entries come from a sample that favours the highest values as a whole.

Sequences and labels used below:
B1: chr1:233671823:233671924:+|3pUTR|ENSG00000135750|msi1|total|mutant (ssRNA)
RNA: GGGAGUUCUACAGUCCGACGAUCUGCUGCUGUGGUCCGAAGCAGAUUUUAUACUUUUAACUGGAAACUUUGGGGUUUGCAUUCCGAUCAUUCCGCUGAUGGCUAAACCGCAAAAUUUAUAUUCCGAAGCAAAAAAAAAAAGCACAACAGAGGAUUGAGCAUCA
B2: chr3:133826890:133826991:-|3pUTR|ENSG00000154917|unk|total|mutant (ssRNA)
RNA: GGGAGUUCUACAGUCCGACGAUCUUUGAACGUGUUUCAGAUGUCAUGUGUUCCGUUUUUAUAUGUGUGUACAUAAUUAUAUACCGAGACCGACUUGUGUAUACACCUUCCACAAACACAUCCUCACGGAGAUACAUGUGCUCACAACAGAGGAUUGAGCAUCA
B3: chr4:140153917:140154018:-|5pUTR|ENSG00000196782|msi1|FALSE|bound_elsewhere (ssRNA)
RNA: GGGAGUUCUACAGUCCGACGAUCUUUGCAGUCGCCUCGGACUGUCCAUGUGUUUACUUCCCCCAGCCCGAGGAUUCGAUAUCUAGGUUCCUGUGAAAUGCAACUGAGCAGCCAAAGUACUUUGAGAACACGGGGCGGCAUAAACAACAGAGGAUUGAGCAUCA
B4: ENSG00000070961:be:win_2801|CDS|ENSG00000070961|bound_else_gene|NA|bound_elsewhere_windowed (ssRNA)
RNA: GGGAGUUCUACAGUCCGACGAUCGUCAUGCAUUCUAUCAACUUGUAGUAGUCUUUACACUCUUAUUUGCUGGAGAAAAGUUUUUUGACAUUGAUAGUGGAAGAAAUGCUCCUUUGCAUGCUCCUCCUUCAGAACAUUAUACUACAACAGAGGAUUGAGCAUCA
B5: chr10:122937732:122937852:-|CDS|ENSG00000119965|unk|total|mutant (ssRNA)
RNA: GGGAGUUCUACAGUCCGACGAUCGUAAGUGACAACUCAAAUAUACCCAACUCCGAGUUGCUGCCUUUUCUCCAGAAUUUAUGCCGUCAAGUUAAUCAUCUCCAUGUGGGAAAUAAGACCGAGUGUCAGGAAAACAUCACCAAGCAACAGAGGAUUGAGCAUCA
B6: chr4:168927217:168927233:+|3pUTR|ENSG00000129116|msi1_unk|FALSE|overlapping (ssRNA)
RNA: GGGAGUUCUACAGUCCGACGAUCAACCACCCAAAUGACCAAGGCAUAUAUAGUAUUUGGAGGAAUCAGGGGUUUGGAAGGAGUAGGGAGGAGAAUGAAGGAAAAUGCAACCAGCAUGAUUAUAGUGUGUUCAUUUAGAUAAAACAACAGAGGAUUGAGCAUCA
B7: chr1:228494639:228494729:+|3pUTR|ENSG00000168159|msi1_unk|total|mutant (ssRNA)
RNA: GGGAGUUCUACAGUCCGACGAUCGCCAUCGUGUCUCAUCUUGCUGUUAUCUCCCGCUCUUUCCCUCCUCCCAUUUCCUUCCGCCGUUGAAUUUUGCAAAGCUUGCCGCAGCCGCUCAGUUGCCUGCAGCAUCCUUGUGUGCCGCAACAGAGGAUUGAGCAUCA
B8: chr1:20742972:20743075:-|3pUTR|ENSG00000127483|unk|FALSE|unique (ssRNA)
RNA: GGGAGUUCUACAGUCCGACGAUCUAACCCUUUCUUAUUUGUAUUUGUUUUAGUAUUGUGAAGUUGUGUUAAAUAGUACUAGCUAGAAAUACAAAUUUCUGGUUAUCAUUUCUCUUCCCUGUGGCACUUGACAUUUUAAUUGUCCAACAGAGGAUUGAGCAUCA
B9: chr7:123541454:123541562:-|3pUTR|ENSG00000128609|unk|total|mutant (ssRNA)
RNA: GGGAGUUCUACAGUCCGACGAUCUCCACCGUGUCAUUUUAUUUCCGUCAUUAUUGAAUUAUACCAUUUACUCUGUUUUCUUACCGUCUUAAUUUUAUUAUAUUUUGUUGUUACUGUAUUAUAUUUGAAAACCUUCAAAUCCGACAACAGAGGAUUGAGCAUCA
B10: chr1:228494639:228494729:+|3pUTR|ENSG00000168159|msi1_unk|FALSE|overlapping (ssRNA)
RNA: GGGAGUUCUACAGUCCGACGAUCGCCAUCGUGUCUCAUCUUGCUGUUAUCUCUAGCUCUUUCCCUCCUCCCAUUUCCUUUAGUAGUUGAAUUUUGCAAAGCUUGUAGCAGUAGCUCAGUUGCCUGCAGCAUCCUUGUGUGUAGCAACAGAGGAUUGAGCAUCA
B11: chr19:57593639:57593745:+|3pUTR|ENSG00000171649|unk|FALSE|unique (ssRNA)
RNA: GGGAGUUCUACAGUCCGACGAUCUGAACCUUCUUAUUUCUCUACAUUCUUGCCAUACUUGGUAUGGUUAGUCUUUUUAAUUUUAGUUGUUUUAAUAGCUGUAUAAUAGCAUCUGUCUGUGAUUUUAUUGCAUUUUUCUGGUAUCAACAGAGGAUUGAGCAUCA
B12: chr17:58090057:58090109:+|3pUTR|ENSG00000264364|msi1_unk|FALSE|overlapping (ssRNA)
RNA: GGGAGUUCUACAGUCCGACGAUCGGGUAGGAUUAGCUUGAAUCUUUUUUUUCUUUACAUUUUUCUCCUGUCUGCUCCCUGCUUAGCCCUCAGUUUCCUCAUUCCUCUGGAGUUCUCUUAGAGCAGCCCCUGUUGUUAGUUGGCCAACAGAGGAUUGAGCAUCA
B13: chr10:30313878:30313980:-|CDS|ENSG00000107951|unk|total|mutant (ssRNA)
RNA: GGGAGUUCUACAGUCCGACGAUCUGUUUUUAUAUUUAAGCCCUUCAUGUACUUACUCAUUUUUUCUUCUGUGUAAUAAUCUACCGGGAAGGGAGCAAAACAAACCUGAUUCUUCUCCUCUGUACAUUCAGAAUCCAUUUGAAACAACAGAGGAUUGAGCAUCA
B14: chr3:15254852:15254953:-|3pUTR|ENSG00000131370|msi1|total|mutant (ssRNA)
RNA: GGGAGUUCUACAGUCCGACGAUCAAACUGUUAAUUCUGUCACAGCCUGUAUAUUUCCGUCAUUUGUAAAUCUCUUCAUACAACCGUGACUUCUUUUUUGACUGAUACAGUAUCUUAAUUACAAGGUUAUUUUGUACUUGUCUUCAACAGAGGAUUGAGCAUCA
B15: chr19:57593639:57593745:+|3pUTR|ENSG00000171649|unk|total|mutant (ssRNA)
RNA: B11 RNA with U68C, A69C, U83C, A84C, U95C, A96C, U106C, A107C

Sequence of MSI1 full-length (Q61474 whole entry): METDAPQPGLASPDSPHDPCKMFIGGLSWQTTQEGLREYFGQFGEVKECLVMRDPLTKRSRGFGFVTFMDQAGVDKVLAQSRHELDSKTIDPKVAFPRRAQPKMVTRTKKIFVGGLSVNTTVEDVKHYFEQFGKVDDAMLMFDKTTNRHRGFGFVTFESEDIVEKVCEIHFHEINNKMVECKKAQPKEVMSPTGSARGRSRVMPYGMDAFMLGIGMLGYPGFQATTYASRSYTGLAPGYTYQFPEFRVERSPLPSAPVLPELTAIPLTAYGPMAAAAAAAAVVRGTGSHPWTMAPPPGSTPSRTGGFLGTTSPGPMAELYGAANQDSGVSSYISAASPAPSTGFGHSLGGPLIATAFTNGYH

The experiment concerns the target MSI1 full-length (mouse, UniProt Q61474 1-362). In words: nsRBNS (natural sequence RNA bind-n-seq); RBNS binding buffer (assumed for nsRBNS): 25 mM Tris pH 7.5, 150 mM KCl, 3 mM MgCl2, 0.01% Triton X-100, 500 ug/ml BSA, 20 U/ml SUPERase-In, 4 C; UNK is unkempt and MSI1 is Musashi-1; names of the RNAs are library labels; protein concentration not given here; high values mean tight binding.
With B1, the binding signal came to 0.297 enrichment R.
The figure for B2 is 0.348 enrichment R; for B3 it is 0.362 enrichment R; for B4 it is 0.822 enrichment R.
With B5 the figure was 0.448 enrichment R; with B6, 4.58 enrichment R.
With B7 the figure was 0.702 enrichment R.
Consider B8, for which the binding signal was 3.75 enrichment R.
B9 yielded a binding signal of 37 enrichment R.
In the case of B10, the binding signal was 21.5 enrichment R.
In the case of B11, the binding signal came to 19.1 enrichment R.
With B12 the figure was 4.46 enrichment R.
In turn, B13 registered a binding signal of 0.482 enrichment R.
B14 yielded a binding signal of 0.393 enrichment R.
B15: the binding signal is 1.4 enrichment R.
